Hits are enriched below; roughly 2.4% of the tested compounds scored in any of these assays.
Pol iota inh: DNA polymerase iota (human) inhibition; Q9UNA4; Pol iota fluorescent replication assay, 10 min; Potency, µM (highest dose often 115 µM), actives largely listed as inhibitors; 390,000 tested, 1% active; AID 588590
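Pol iota at 10 nM preincubated 15 min with compounds at room temperature; reaction started with fluorescent substrate, 50 nM final. Fluorescence read kinetically at 0 and 10 min; buffer-only wells as negative control.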
POLB inh: DNA polymerase beta (human) inhibition; Potency, µM (series often up to 114 µM), hits mostly inhibitors; AID 485314; 340,000 tested, 1.3% active; Pol beta primer extension/strand displacement, fluorescence kinetic
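Homogeneous kinetic assay of primer extension and strand displacement by 10 nM Pol beta, preincubated 15 min at room temperature with compound before 50 nM substrate (final) was added. Read at 0 and 10 min; four-parameter Hill fit.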
POLK inh: DNA polymerase kappa (human) inhibition; Q9UBT6; purified Pol kappa, fluorescent DNA synthesis assay, 10 min; Potency, µM (top dose mostly 107 µM), usual class: inhibitors; 400,000 tested, 0.53% active; AID 588579
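Pol kappa 10 nM + cpd, 15 min RT; start w/ substrate 50 nM final; fluorescence kinetic read, 0 and 10 min. Neg ctrl: buffer, no enzyme.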
Pol eta inh-1: inhibitors of human DNA polymerase eta. Q9Y253. Potency, µM (highest dose often 114 µM), actives largely listed as inhibitors. recombinant Pol eta, fluorescent DNA replication assay. AID 588591. 390,000 tested, 1.2% active
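Pol eta at 10 nM preincubated with compounds 15 min at room temperature; reaction started with fluorescent substrate (50 nM final) and read kinetically at 0 and 10 min.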
FEN1 inh: blocks human flap endonuclease 1. Potency, µM (top dose mostly 114 µM), actives largely listed as inhibitors. Recombinant FEN1 flap cleavage, fluorescence, 15 min. P39748. 390,000 tested, 0.35% active; note: nearly all actives have a fitted effect of over 65% in size
Target sequence (P39748 whole entry, looked up): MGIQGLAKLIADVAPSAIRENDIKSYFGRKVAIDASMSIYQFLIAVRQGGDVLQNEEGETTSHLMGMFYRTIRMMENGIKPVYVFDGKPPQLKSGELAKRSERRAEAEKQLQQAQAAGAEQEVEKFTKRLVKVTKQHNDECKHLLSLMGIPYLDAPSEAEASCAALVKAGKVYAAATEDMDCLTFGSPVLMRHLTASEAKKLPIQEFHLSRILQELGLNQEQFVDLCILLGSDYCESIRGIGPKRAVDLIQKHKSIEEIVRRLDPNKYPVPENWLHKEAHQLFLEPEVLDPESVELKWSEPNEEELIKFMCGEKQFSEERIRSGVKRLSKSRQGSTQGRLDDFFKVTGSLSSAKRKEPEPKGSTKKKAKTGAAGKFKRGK
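With each library titrated from low to high concentration, compounds met 10 nM FEN1 for 15 min at room temperature before 50 nM substrate was added; readings at 0 and 15 min fed four-parameter Hill curve fits.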
WRN helicase inh: WRN helicase (human) inhibition | WRN helicase unwinding, fluorescent forked duplex, kinetic | 360,000 tested, 0.46% active | Potency, µM (top dose mostly 114 µM), actives largely listed as inhibitors | AID 651768; note: nearly all actives have a fitted effect of over 55% in size
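Enzyme (20 nM final) and test compound sit together 15 min at room temperature before substrate addition. Substrate is a single-forked duplex oligonucleotide (100 nM) labelled with fluorophore and quencher, with 2 mM ATP; helicase unwinding raises red fluorescence, read kinetically.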
Pol eta inh-2: Pol eta (human) inhibition, cherry-pick confirmation. Potency, µM, hits mostly inhibitors. 2,600 tested, 64% active. Pol eta primer extension, TAMRA/BHQ fluorescence, 10 min. shares compounds with Pol eta inh-1
Numbers stand for hits; [ ] = remark or other dose. Calls come from the whole dose curve; as a rule, active = well fitted curve in the direction sought with a large enough effect; inconclusive = small, poorly fitted or top-dose-only effect, or another doubt; inactive = no such curve, though single readings can be large; an effect the other way counts as inactive or inconclusive.

Results for CC[N+](CC)(CC)CCOc1ccc(/C=C\c2ccccc2)cc1 ?
POLK inh: inactive[19.4 µM]

What do the screens show for `CCSc1nnc(NC(=O)C2CC=CCC2C(=O)O)s1` (stereo not drawn)?
Pol iota inh: inconclusive; POLB inh: 32µM; POLK inh: inactive; Pol eta inh-1: 20µM; FEN1 inh: inactive; WRN helicase inh: inactive; Pol eta inh-2: inconclusive

How did O=C(N/N=C/C=C\c1ccco1)c1ccccn1 do in these assays?
Pol iota inh: inconclusive; POLB inh: inconclusive; POLK inh: 50.1µM; Pol eta inh-1: inconclusive; FEN1 inh: inconclusive; WRN helicase inh: 35.5µM; Pol eta inh-2: inconclusive

What do the screens show for `O=C(c1cccnc1)N1C2C=CC(C2)C1(C(F)(F)F)C(F)(F)F` (stereo not drawn)?
Pol iota inh: inconclusive; POLB inh: 40µM; POLK inh: inactive; Pol eta inh-1: 14µM; FEN1 inh: inactive; WRN helicase inh: inconclusive; Pol eta inh-2: inconclusive

What do the screens show for `Cc1cc(C2(c3ccc(O)c(C)c3)OC(=O)c3ccccc32)ccc1O`?
Pol iota inh: inconclusive; POLB inh: 35µM; POLK inh: inactive; Pol eta inh-1: inconclusive; FEN1 inh: inactive; WRN helicase inh: inactive; Pol eta inh-2: inconclusive

How did CC1Cc2ccccc2N1S(=O)(=O)c1nnc(NC(=O)c2ccccc2Br)s1 (stereo not drawn) do in these assays?
Pol iota inh: inactive; POLB inh: inactive; POLK inh: inactive; Pol eta inh-1: inconclusive; FEN1 inh: inactive; Pol eta inh-2: inconclusive

Results for Cc1ccc(S(=O)(=O)c2nc(-c3ccco3)oc2SCC(C)C)cc1 ?
Pol iota inh: inactive; POLB inh: inactive; POLK inh: inactive; Pol eta inh-1: inactive; FEN1 inh: inactive

What do the screens show for `Cc1ccc(S(=O)(=O)N2CCc3cc(C(=O)N(C)Cc4ccccc4)ccc32)cc1`?
Pol iota inh: inconclusive; POLB inh: inactive; POLK inh: inactive; Pol eta inh-1: inactive; FEN1 inh: inactive

Results for O=c1[nH]c(Nc2ccccc2)cc2cc(Br)ccc12 ?
Pol iota inh: inconclusive; POLK inh: inconclusive; Pol eta inh-1: 39.8µM; FEN1 inh: inactive; WRN helicase inh: inactive; Pol eta inh-2: inconclusive

How did O=C(Nc1ccc(OC(F)(F)F)cc1)c1noc2c1CCCC2 do in these assays?
Pol iota inh: inactive; POLB inh: inactive; POLK inh: inactive; FEN1 inh: inactive

Results for Cc1cc(Cl)ccc1Oc1ccc(C(N)=O)cc1[N+](=O)[O-] ?
Pol iota inh: inactive; POLB inh: inconclusive; POLK inh: inactive; Pol eta inh-1: inactive; FEN1 inh: inactive; WRN helicase inh: inactive

Results for CC(=O)N1CCc2cc(S(=O)(=O)NC(C(=O)NC(C)c3ccccc3)C(C)C)ccc21 (stereo not drawn) ?
Pol iota inh: inactive; POLB inh: inactive; POLK inh: inactive; Pol eta inh-1: inactive; FEN1 inh: inactive; WRN helicase inh: inactive

How did O=C(N/N=C/C=C\c1ccco1)c1cccnc1 do in these assays?
Pol iota inh: 17.8µM; POLB inh: inactive; POLK inh: 79.4µM; Pol eta inh-1: inconclusive; FEN1 inh: inactive; WRN helicase inh: inactive; Pol eta inh-2: inconclusive

Results for CC(=O)Nc1ccc(/C(C)=N/Nc2nc(Nc3ccccc3)nc(N3CCOCC3)n2)cc1 ?
Pol iota inh: inactive; POLB inh: inactive; POLK inh: inactive; Pol eta inh-1: inactive; FEN1 inh: inactive; WRN helicase inh: inactive

Results for CC1(C)S[C@@H]2C(C(=O)O)NC(=O)N2C1C(=O)O (stereo partly drawn) ?
Pol iota inh: inactive; POLK inh: inactive; FEN1 inh: inactive

From PubChem
